The full ranking holds about 110,000 compounds; the median of “z-score” is about -0.1, and the highest 2% start at about 2. The sample holds the highest values, similar compounds and a random draw of the others, so the mix is not that of the screen. Active and inactive are the calls of the source.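 The calls were made as follows: active = z-score in the third read window above 3 or below -3; inactive = the rest.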

The target in this assay is Metabotropic glutamate receptor 8 (Rattus norvegicus) (UniProt P70579). The assay can be described thus: mGluR8 Gi/Go-coupled signaling modulation – cell-based, rat, thallium flux, HTS, primary screen (AID 488969). Conditions: HEK293 rat mGluR8, GIRK (G protein-gated inwardly rectifying potassium channel) thallium flux, FluoZin2; at 10 µM; stronger effect = higher value; submaximal glutamate (EC20) added with thallium.
Chain of Metabotropic glutamate receptor 8 (Rattus norvegicus) (P70579 whole entry, looked up): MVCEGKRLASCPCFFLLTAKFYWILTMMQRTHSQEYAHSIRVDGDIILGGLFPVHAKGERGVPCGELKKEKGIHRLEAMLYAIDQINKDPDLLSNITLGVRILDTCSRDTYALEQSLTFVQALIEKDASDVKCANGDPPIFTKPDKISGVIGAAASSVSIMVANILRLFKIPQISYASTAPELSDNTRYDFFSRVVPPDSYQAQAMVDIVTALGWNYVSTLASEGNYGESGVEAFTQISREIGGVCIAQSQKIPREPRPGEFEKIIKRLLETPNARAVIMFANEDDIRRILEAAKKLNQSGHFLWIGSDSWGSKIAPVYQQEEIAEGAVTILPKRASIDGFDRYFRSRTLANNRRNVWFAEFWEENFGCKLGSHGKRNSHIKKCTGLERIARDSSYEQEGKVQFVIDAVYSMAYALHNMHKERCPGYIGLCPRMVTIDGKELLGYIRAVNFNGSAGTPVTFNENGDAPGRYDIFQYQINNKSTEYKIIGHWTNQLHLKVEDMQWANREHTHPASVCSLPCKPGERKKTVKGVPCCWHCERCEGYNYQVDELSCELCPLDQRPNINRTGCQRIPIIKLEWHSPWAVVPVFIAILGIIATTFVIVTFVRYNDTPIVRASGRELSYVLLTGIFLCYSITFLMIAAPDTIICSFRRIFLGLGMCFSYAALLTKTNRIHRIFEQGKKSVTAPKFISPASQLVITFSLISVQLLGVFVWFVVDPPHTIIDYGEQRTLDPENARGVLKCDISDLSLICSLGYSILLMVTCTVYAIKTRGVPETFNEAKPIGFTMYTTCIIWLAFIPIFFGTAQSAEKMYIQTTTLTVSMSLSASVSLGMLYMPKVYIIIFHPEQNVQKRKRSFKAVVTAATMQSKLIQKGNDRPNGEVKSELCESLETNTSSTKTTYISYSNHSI
On to `CC1CCC2(CC1)C(Nc1cccc(Cl)c1)=NC(=S)N2CC#N` (centres undefined), for which the z-score came to 2.23.
As for `CNc1ccc(Br)cc(C(=O)/C=C/c2ccc(OC)cc2)c1=O`, the z-score was determined as 0.019.
To `Cc1ccc(C(=O)CSc2nnc(-c3ccccc3)o2)cc1` belongs 0.068; to `CCOCC(=O)Nc1nnc(C2CCCCC2)s1`, 0.0573.
On to `Cc1ccc(-n2c(N)c(C(=O)NCc3ccco3)sc2=S)cc1`, for which the z-score was -0.322.
Take `O=C(CCNC(=O)c1ccccc1Cl)Nc1cccc(C(F)(F)F)c1`: the z-score came to -0.204.
To `COC(=O)c1ccccc1NC(=S)N(Cc1ccc2c(c1)OCO2)Cc1cc2cc(C)ccc2[nH]c1=O` belongs 2.03; to `O=C(Nc1nccs1)C1CCCN1S(=O)(=O)c1ccc(Cl)cc1` (centres undefined), 0.437.
`O=C(COC(=O)Cn1cnc2ccccc2c1=O)Nc1ccccc1Sc1ccc(Cl)cc1`: the z-score was 0.148.
Turning to `Cn1ncc2cc(NC(=S)NC(=O)c3ccccc3)ccc21`, the z-score came out at 2.21.
In the case of `O=C(CSc1ccc2nnc(-c3cccc(F)c3)n2n1)N1CCCc2ccccc21`, the z-score was -0.911.
Under `CCOC(=O)COc1ccc(S(=O)(=O)Nc2ccc(C)cc2)cc1` stands -0.352; under `Cc1ccc2oc(=O)c(/C=C(\O)c3sc(C)nc3C)nc2c1`, -0.168; under `Cn1cccc1Cc1nnc(SCC(=O)N2CCN(c3ccccc3)CC2)n1-c1ccc(F)cc1`, -0.223.
For `CC1CCCCN1CCn1c(=S)[nH]c2ncccc2c1=O` (centres undefined), the z-score is 1.22.
Under `CCc1cccc(CC)c1NC(=O)COC(=O)c1ccc2c(c1)S(=O)(=O)c1ccccc1C2=O` stands -0.326; under `COc1ccc(NC(=S)N/N=C2\CC(C)(C)Oc3ccc(OC)cc32)cc1`, -0.239; under `CC(=O)c1cccc(NC(=S)NC(=O)c2cccc(Cl)c2)c1`, 8.71 (active).
To `CCC(=O)N(Cc1cc2ccc(C)cc2n2nnnc12)C1CCCCC1` belongs -0.401; to `COC1CCCCC1Nc1cc(C)cc(C)c1` (centres undefined), -0.0687.
`Fc1c(F)c(F)c(N=Cc2ccc3ncccc3c2)c(F)c1F` gave a z-score of 0.201.
To `COC(=O)CNC(=O)CN1C(=O)N(c2ccc(Cl)cc2)C(N(O)C(=O)Nc2ccc(Cl)cc2)C1(C)C` (centres undefined) belongs 0.0314; to `O=C(Nc1ccccc1)c1ccc(OC(=O)c2cc3ccccc3o2)cc1`, -0.284.
Compound `O=C(NC(=S)Nc1ccc2c(c1)OCCO2)c1ccccc1` had a z-score of 2.12.
For `CCC(C)NC(=O)Cn1c(COc2ccc(Cl)cc2Cl)nc2ccccc21` (centres undefined), the z-score is -2.32.
Under `CCc1cc(C(=O)NCCN(C)C)cs1` stands 0.168.
Under `Cc1nn(C(C)C(=O)O)c(=O)c2c1sc1ccccc12` (centres undefined) stands -0.395; under `O=S(=O)(Nc1ccc2nc(-c3ccc(Br)o3)[nH]c2c1)c1ccccc1`, -0.849.
In the case of `Cn1nc(C(F)(F)F)c2cc(NC(=O)OCc3ccc(F)cc3)sc21`, the z-score was 9.32 (active).
Under `CCCn1c(NC(=S)Nc2ccccc2)nc2ccccc21` stands 2.89; under `CCNC(=S)N/N=C/c1c(Cl)cccc1Cl`, 5.15 (active); under `COc1ccc2nc(C(F)(F)C(F)(F)F)c(C#N)c(N)c2c1`, -0.334.
Under `Cc1ccc(C(=O)O)cc1S(=O)(=O)N1CCCC1` stands 2.05; under `COc1cccc(NC(=O)CCSc2ccc3ccccc3n2)c1`, -0.0656; under `CCCCNC(=S)NCCN1CCCCC1`, 0.407.
Under `O=C1C(=Cc2cccn2-c2ccc(O)cc2)C(=O)c2ccccc21` stands -0.204; under `Cc1cccc(N(CC(=O)Nc2ccccc2F)S(C)(=O)=O)c1`, -0.443.
In turn, `O=C(O)[C@H]1CCCC[C@H]1C(=O)NCCc1ccccc1` registered a z-score of 0.402.
Under `CC(C)Cn1cnc2sc3c(c2c1=N)CCCC3` stands 3.07 (active); under `Cc1ccc2c(c1)c(=O)c(Br)c(C)n2Cc1ccccc1`, -0.0481; under `O=C(N[C@@H](Cc1ccccc1)c1nc2ccccc2[nH]1)c1cc([N+](=O)[O-])ccc1Cl`, -0.361.
To `COC(=O)COc1cccc(NC(=O)c2cccs2)c1` belongs -0.153; to `CCOC(=O)c1nc2cc3n(c(C)c-2c1C)C(C)C(CC)=C3C` (centres undefined), 2.31; to `Cc1ccsc1/C=N/n1c(-c2ccccn2)n[nH]c1=S`, -0.121.
To `COc1ccccc1N1CCN(C(CNC(=O)c2ccc3c(c2)OCO3)c2cccnc2)CC1` (centres undefined) belongs 0.0309.
In turn, `Clc1ccc(-c2nnc3c4ccccc4nc(N4CCOCC4)n23)cc1Cl` gave a z-score of -0.168.
To `Cc1ccc(-c2nc3ccccc3o2)cc1NC(=S)NC(=O)c1cc2ccccc2o1` belongs 2.35; to `COc1ccc(CCNC(=O)c2ccc(-c3ccc([N+](=O)[O-])cc3)o2)cc1OC`, -0.544.
`O=C(COc1ccccc1Cl)Nc1nc(-c2cccs2)cs1`: the z-score was determined as 0.4.
For the compound `Cc1cc(C)n2nc(SCc3cc(=O)n4ccccc4n3)nc2n1`, the z-score worked out at -0.0377.
Under `COc1ccc(OC)c(-c2oc3ccccc3c(=O)c2O)c1` stands 0.149; under `COc1cc(-c2nc(-c3ccc(NC(=O)c4ccc5c(c4)OCO5)cc3)no2)cc(OC)c1OC`, 0.262.
Under `Cc1cc(C)nc(SCC(=O)Nc2nc(-c3ccccc3)c(-c3ccccc3)o2)n1` stands -0.522.
In the case of `c1ccc(CCNc2ncnc3c2cnn3-c2ccccc2)cc1`, the z-score turned out to be -1.25.
Under `COCCCn1c(=N)c(C(=O)NCc2ccc3c(c2)OCO3)cc2c(=O)n3ccccc3nc21` stands -0.494; under `Cc1cc2[nH]c(=S)[nH]c2cc1C`, 0.151.
`COc1ccc(C(=O)Nc2cc(OC)c(NC(=O)c3ccco3)cc2OC)cc1` returned a z-score of -0.196.
To `C/C(=N\NC(=O)Nc1ccccc1)c1ccccc1` belongs -0.157; to `Cc1nc(=O)c(-c2ccccc2)c(C)n1CCO`, -0.0934.
Turning to `CC(C)(C)NC(=O)C(=O)NNC(=O)COc1ccccc1`, the z-score was 0.182.
To `Clc1ccc(CN2C3=NCCCN3c3ccccc32)cc1` belongs 0.436; to `Cc1nc(C)c(C(=O)Nc2cccc(Cl)c2)o1`, 0.108.
To `COc1ccc(/C=N/OCC(=O)Nc2nc3ccccc3s2)cc1` belongs -0.132.
To `O=S(=O)(NCCOc1cccc2cccnc12)c1ccc(F)cc1` belongs -0.153; to `Cc1ccc(CN=C2Nc3ccccc3CS2)cc1`, -0.225.
Regarding `COc1cc(-c2nnc(SCC(=O)N3CCCC3)o2)cc(OC)c1OC`, the z-score came to 2.2.
Take `CC(C)NS(=O)(=O)c1cccc2nsnc12`: the z-score was found to be -0.236.
In the case of `O=C(CC(=O)c1cc(Cl)ccc1O)c1ccccc1`, the z-score is 3.32 (active).
In turn, `CCCOc1ccc(N2C(=O)CC(N3CCN(c4ccccc4OC)CC3)C2=O)cc1` (centres undefined) displayed a z-score of -0.446.
Under `CCC(=O)N1N=C(c2c(-c3ccccc3)c3cc(Cl)ccc3[nH]c2=O)CC1c1ccco1` (centres undefined) stands -0.155; under `O=C(CSc1nc(-c2ccccc2)cc(C(F)(F)F)n1)NCCN1CCOCC1`, 2.92; under `Cc1onc(-c2ccccc2)c1C(=O)NCCc1ccc(Cl)cc1`, 0.00877.
`CCCCn1c(N)c(-c2nc3ccccc3s2)c2c([N+](=O)[O-])nn(C)c(=O)c21` returned a z-score of 1.31.
To `Cc1ccc(N2C(=O)CCSC23C(=O)Nc2ccccc23)cc1` (centres undefined) belongs -0.0429; to `COC(=O)c1c(NC(=O)COC(=O)[C@@H](NS(=O)(=O)c2ccc(C)cc2)C(C)C)sc2c1CCC2`, 2.02; to `Cc1ccc(NC(=O)C2CCCN(S(=O)(=O)c3cnc[nH]3)C2)cc1F` (centres undefined), -0.00916.
To `CC(C)c1nc(N2CCCC2)c(C#N)c2c1CCCC2` belongs 0.908.
To `Cc1ccsc1/C=N/Nc1nc(Cl)c(Cl)cc1Cl` belongs 0.292.
On to `O=C(CCSc1nc(-c2ccc3c(c2)OCO3)cc(C(F)(F)F)n1)NCc1ccco1`, for which the z-score was 0.587.
In turn, `COc1ccc(N(C(=O)Cn2nnc(-c3ccc(Cl)cc3)n2)C(C(=O)NCC2CCCO2)c2ccc(C)cc2)cc1` (centres undefined) came in with a z-score of -0.126.
To `Cc1cc2cc(CN(CCN3CCOCC3)C(=O)Nc3ccccc3F)c(=O)[nH]c2cc1C` belongs -0.536; to `COCCN(C(=O)COc1ccccc1)c1nnc(-c2cccnc2)s1`, -0.132; to `COc1cc(C)c(S(=O)(=O)N2CCOCC2)cc1C`, 0.136.
`CCNC(=O)NC(=O)C(C)OC(=O)C1CCN(S(=O)(=O)c2ccc(C)c(C)c2)CC1` (centres undefined) returned a z-score of -0.143.
For the compound `CCc1nc(C)cn1S(=O)(=O)c1cc(C)c(OC)cc1C`, the z-score was 0.289.
To `COc1ccc(NC(=O)c2ocnc2C)cc1OC` belongs -0.369; to `CC(=O)N1CCC(N(CCN2CCOCC2)C(=S)Nc2cc(C)ccc2C)CC1`, -0.0971.
`COc1cccc(CNC(=O)CN(c2cc(C)cc(C)c2)S(=O)(=O)c2c(C)noc2C)c1`: the z-score was determined as 2.13.
Take `COc1ccc(C(=O)NC(=O)N2CCCCC2)cc1`: the z-score was determined as 0.975.
Compound `COc1ccccc1-n1nnnc1SCC(=O)NC1CCCC1` came in with a z-score of -0.293.
The compound `CC(=O)N1N=C(c2ccc(C)cc2)OC1c1ccc(C(C)C)cc1` (centres undefined) registered a z-score of -0.402.
Under `CCN(CC)c1ccc(NC(=O)c2nc3nc(C)cc(C(F)F)n3n2)cc1` stands 3.02 (active); under `CC(=O)Oc1ccc(-c2cccc(C(=O)O)c2)cc1`, -0.607; under `CC(=O)O/N=C(/C)c1ncc(C(F)(F)F)cc1N1CCOCC1`, -0.337.
To `OC(COc1ccc(OCC(O)CN2CCCCCC2)cc1)CN1CCCCCC1` (centres undefined) belongs -0.0132; to `CN(Cc1ccccc1)C(=S)NC(=O)C1CCCCC1`, 1.47; to `Cc1cccc(-n2c(SCc3cc(=O)n4ccsc4n3)nc3ccccc3c2=O)c1`, -0.276.
The compound `Cc1cc(Br)ccc1NC(=S)Nc1cccc([N+](=O)[O-])c1` had a z-score of 0.848.
Take `Cn1c(Cc2ccccc2)nnc1SCC(=O)NC1CCCCC1`: the z-score was 0.0891.
To `CC(C)CC(=O)Nc1cccc2c1C(=O)N(c1ccccc1)C2=O` belongs -3.2 (active); to `COc1ccccc1N(CN1CCCC1=O)C(=O)c1ccccc1F`, -0.699.
Under `CCOC(=O)N1CCN(C(=O)c2ccc(CNS(=O)(=O)c3ccc(C)cc3)cc2)CC1` stands -0.952.
Under `CCCCCn1c(SCC(=O)OC)nc2c1c(=O)[nH]c(=O)n2C` stands 2.01.
`CC1(C)CC(=O)C2=C(C1)N(Cc1ccco1)C(=O)C2(NC(=O)c1ccc(Cl)cc1Cl)C(F)(F)F` (centres undefined) registered a z-score of -0.289.
